# Bioassay records as filed in PubChem BioAssay.
# Rows were chosen to be rich in hits. Some 2.6% of all compounds tested hit in one or more screens of this group.
# 697 NFkB inh: inhibitors of PMA/ionomycin-induced NF-kB reporter, 697 cells, primary screen, B-cell NF-kB inhibitor project, cell-based, luminescence, uHTS; inhibition, % at 4 µM; AID 435022, 2010; 697 B-cell NF-kB luciferase reporter, 16 h; 0.33% of 330,000 active; in the data active = inhibition above about 35%
# COUP-TFII inh: NR2F2 transcriptional activity inhibitors, primary screen, cell-based, luciferase reporter, HEK293T, luminescence; COUP transcription factor 2 (Homo sapiens), P24468; 0.7% of 370,000 active; inhibition, % at 8.6 µM; AID 686940, 2013; HEK293T NGFI-A luciferase reporter;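 active = inhibition above a per-plate cutoff, mean inhibition of test wells between control levels plus 3 SD, cut at about 38% in these data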;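 also: cells cotransfected with COUP-TFII expression vector driving the NGFI-A reporter; 0% = median of COUP-TF2 test wells and 100% = reporter-only cells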
# Target sequence (P24468 whole entry, looked up): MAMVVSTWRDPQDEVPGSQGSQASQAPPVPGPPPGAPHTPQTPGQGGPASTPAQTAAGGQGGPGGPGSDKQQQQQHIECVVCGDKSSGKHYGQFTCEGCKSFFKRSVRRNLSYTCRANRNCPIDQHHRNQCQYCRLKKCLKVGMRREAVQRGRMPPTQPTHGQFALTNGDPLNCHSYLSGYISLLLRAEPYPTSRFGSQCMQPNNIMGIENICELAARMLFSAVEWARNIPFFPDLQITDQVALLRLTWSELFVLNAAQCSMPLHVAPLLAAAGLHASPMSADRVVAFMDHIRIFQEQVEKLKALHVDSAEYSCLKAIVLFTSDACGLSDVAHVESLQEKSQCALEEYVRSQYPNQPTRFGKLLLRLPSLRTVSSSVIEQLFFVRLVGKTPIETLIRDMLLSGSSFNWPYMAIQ
# Jurkat NFkB inh: inhibitors of induced NF-kB luciferase reporter, primary screen, TCR NF-kB activation inhibitor project, cell-based, luminescence, uHTS; Jurkat, PMA/ionomycin-induced NF-kB luciferase reporter; AID 435003, 2010; inhibition, % at 4 µM; 0.53% of 330,000 active; in the data active = inhibition above about 50%
# Cardio protect: cardioprotection against H2O2-induced cell death, primary screen, uHTS, H9c2 cells, ATPLite luminescence; 0.63% of 360,000 active; protection from H2O2 cell death, % at 20 µM; H9c2 cardiomyocytes, H2O2 injury protection, 2 h;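 active = compounds giving at least 50% protection of heart cells from peroxide-induced death in the single-dose screen, raw or plate-pattern-corrected value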;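 also: 0% = DMSO wells with peroxide and 100% = DMSO wells without peroxide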
# Gli-Sufu antag: Gli-Sufu pathway antagonists, primary screen, luciferase luminescence, Sufu-KO-LIGHT cells, uHTS; Sufu-KO-LIGHT fibroblasts, Gli luciferase reporter luminescence; inhibition, % at 5 µM; 0.74% of 340,000 active;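 active = inhibition above about 55%, limit read from the data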;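 also: 0% = DMSO-treated cells and 100% = wells with medium but no cells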
# H9c2 TAG inh: inhibitors of triacylglycerol accumulation, primary screen, cell-based, uHTS, fluorescence, H9c2. H9c2 cells, Nile Red lipid (TAG) fluorescence; cells loaded with 200 µM oleic acid. inhibition, % at 12.5 µM. 0.66% of 230,000 active. AID 651582, 2012;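 active = pattern-corrected inhibition of lipid staining of at least 50% with the nuclear-stain viability signal not falling by more than 50%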;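 also: 0% = DMSO wells and 100% = triacsin C control wells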
# Gli antag conf: Gli-SUFU pathway antagonists, confirmation, single concentration, luciferase luminescence, Sufu-KO-LIGHT cells. shares compounds with Gli-Sufu antag. Gli luciferase reporter. inhibition, % at 5 µM. 40% of 2,500 active. AID 602428, 2012;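 active = mean inhibition at 5 µM reaching about 45%, limit read from the data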;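 also: plate controls were DMSO-treated cells for no effect and wells lacking cells for full effect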
# SufuKO cytotox: cytotoxicity in Sufu-KO-LIGHT cells, confirmation, cytotoxicity control for Gli-SUFU antagonist project, cell-based, ATP luminescence, single concentration | cytotoxicity, % at 5 µM | 32% of 2,500 active | AID 651994, 2013 | shares compounds with Gli-Sufu antag;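 active = mean cytotoxicity at 5 µM above about 25%, limit read from the data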;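 also: cells exposed to compound overnight for roughly 16 to 18 hours; plate controls were DMSO wells with cells for no effect and medium without cells for full effect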
# Wnt3a cs: Wnt3a reporter signal inhibition, confirmation, counter-screen for Gli-SUFU antagonist project, Wnt-LIGHT cells, luminescence, single concentration; inhibition, % at 6.25 µM; shares compounds with Gli-Sufu antag; 20% of 2,500 active; Wnt3a-driven luciferase reporter; AID 651995, 2013;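 active = mean inhibition above about 25%, limit read from the data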
# An asterisk follows results filed as active; x = no result shown.
SMILES,697 NFkB inh,COUP-TFII inh,Jurkat NFkB inh,Cardio protect,Gli-Sufu antag,H9c2 TAG inh,Gli antag conf,SufuKO cytotox,Wnt3a cs
Cc1cc(/C=c2/sc3nc4ccccc4n3c2=O)c(C)n1-c1ccccn1,-75,101*,1,-14,86*,x,94*,29*,104*
CCOC(=O)C1CCCN(CC(O)COC(c2ccccc2)c2ccccc2)C1 (stereo not drawn),15,7,-8,3,70*,x,9,11,-32
Cc1cc(Nc2cccc([N+](=O)[O-])c2)c2ccccc2n1,-24,7,21,-13,33,-15,x,x,x
O=C(NCCN1CCC(Cc2ccccc2)CC1)C1CCCN(S(=O)(=O)c2ccccc2[N+](=O)[O-])C1 (stereo not drawn),x,31,x,x,x,x,x,x,x
COC(=O)[C@H]1C[C@@]2(n3ccc4ccccc43)c3ccccc3N(S(=O)(=O)c3ccccc3)[C@H]2N1,x,8,x,x,x,x,x,x,x
CCOC(=O)C1=CCC(c2ccc([N+](=O)[O-])cc2)N(S(=O)(=O)c2ccc(C)cc2)C1 (stereo not drawn),x,6,x,x,x,x,x,x,x
O=S(=O)(c1cc(Br)ccc1Br)N1CCCCCC1,7,-1,4,-6,56*,x,14,12,9
CN1CCN(/C=N/c2sc3c(c2C#N)CCCCC3)CC1,-118,-21,-99,9,80*,-18,-31,7,-196
CCOC(=O)C1=CCN(S(=O)(=O)c2ccc(Br)cc2)C1c1cccc(Br)c1 (stereo not drawn),x,24,x,x,x,x,x,x,x
Cc1cc(C(=O)CN2CCC(C)CC2)c(C)n1-c1ccccc1F,-48,17,-59,-9,70*,x,76*,34*,83*
COC(=O)[C@]12CCCCC=C1N(Cc1ccc(OC)cc1)C(=O)[C@@H]2CC(=O)NCCCN1CCCC1=O,x,-5,x,x,x,x,x,x,x
COc1cc(SC)ccc1C(=O)Nc1ccon1,-54,-58,-42,-4,-39,2,x,x,x
N#Cc1ccc(COC(=O)C2CCC(=O)N2)cc1 (stereo not drawn),-5,2,-4,8,99*,-10,10,3,-5
C=CCNC(=O)CN(C(=O)Cc1cccc(OC(F)(F)F)c1)c1cccc(Br)c1,x,4,x,x,x,x,x,x,x
COC(=O)c1[nH]c2c(c1C)C(=O)CC(c1ccc(OC)cc1)C2 (stereo not drawn),-3,2,9,-4,10,x,x,x,x
COc1cc2nc(=S)n3[nH]c(CCn4nc(C)cc4C)nc3c2cc1OC,20,20,-1,13,68*,36,40,13,5
O=C(c1ccccc1SCc1ccccc1)N1CCOCC1,18,-5,-5,11,61*,-4,17,-2,9
O=C(CSc1n[nH]c(=O)n1-c1ccccc1)N1CCOCC1,4,9,1,1,53,x,22,11,15
CNS(=O)(=O)c1cccc(C(=O)OCC(=O)c2cc(C)n(CC3CCCO3)c2C)c1 (stereo not drawn),-96,20,-64,-25,51,2,68*,-3,-10
CN1CCN(C(=S)NC(=O)c2ccc(C(C)(C)C)cc2)CC1,-22,-18,20,4,60*,x,17,11,-63
Cc1csc(NC(=O)c2ccc(COc3ccccc3F)o2)n1,x,-11,x,x,x,x,x,x,x
CCOc1ccc(NS(=O)(=O)c2cccc(C(=O)N3CCN(C/C=C/c4ccccc4)CC3)c2)cc1,x,3,x,-10,54,-41,34,13,-52
CCC(=O)Nc1c(C)nn(-c2ccc(C)c(C)c2)c1C,-7,-33,-4,3,-7,x,x,x,x
C=Cc1ccc(Cn2c(C)c(C(=O)NCc3ccc(Cl)c(Cl)c3)sc2=O)cc1,x,-10,x,-4,x,-4,x,x,x
Cc1cc(N2CCCCCC2)nc(-c2ccccc2O)n1,-1,1,1,-6,85*,x,20,15,-16
SMILES,697 NFkB inh,COUP-TFII inh,Jurkat NFkB inh,Cardio protect,Gli-Sufu antag,H9c2 TAG inh,Gli antag conf,SufuKO cytotox,Wnt3a cs
Cc1cc(O)cc(=O)n1-c1ccc(Cl)c(C(F)(F)F)c1,x,11,x,x,x,x,x,x,x
CC(=NNC(=O)c1ccncc1)c1cccc(Br)c1,x,-3,x,6,1,2,x,x,x
COc1c(Cl)ccc(Cl)c1C(=O)NCc1ccco1,11,-10,6,-1,51,-19,14,2,3
Cc1cccc(NC(=O)C2CCCN(C(=O)Nc3ccccc3)C2)c1C (stereo not drawn),10,11,-6,-1,58*,8,4,24,-17
CN(C(=O)[C@H]1O[C@@H](n2cnc(C(N)=O)n2)[C@H](O)[C@@H]1O)c1ccccc1,x,2,x,x,x,x,x,x,x
Cc1nnc(N/N=C/c2cc([N+](=O)[O-])c(N3CCC(C)CC3)cc2N2CCC(C)CC2)n1N,2,4,6,-8,85*,8,87*,36*,-22
c1ccc(C[n+]2cccc(-c3ccccc3)c2)cc1,-7,-6,26,5,57*,x,57*,15,10
COc1ccc2nc3ccccc3nc2c1NC(=O)c1ccc(Cl)cc1Cl,-19,2,-5,-2,71*,x,31,20,-26
O=C(NCc1ccc(F)cc1)C(=O)NCC1OCCCN1S(=O)(=O)c1cccs1 (stereo not drawn),16,7,4,0,99*,5,4,1,-2
COc1cccc2sc(=NC(=O)CS(=O)(=O)c3ccc(F)cc3)n(C)c12,-17,15,-18,-14,61*,-34,53*,29*,14
Cc1ccc(-c2cn(-c3ccc(SC(F)F)cc3)c3[n+]2CCC3)cc1,-27,22,19,-21,76*,x,80*,39*,-44
CC[C@]12c3[nH]c4cc(-c5ccco5)ccc4c3CCN1C(=O)[C@@H](CC(=O)NC/C=C(\C)CCC=C(C)C)C[C@@H]2C(=O)N1CCN(C(=O)C2CC2)CC1,-70,8,x,-4,-14,30,x,x,x
Cc1c(C(=O)Nc2ccc(-c3nnc4n3CCCCC4)cc2)oc2ccc(Br)cc12,-41,11,-7,9,52,x,32,13,-97
